Values joined by “and” are separate entries in the source; they are usually repeats but may differ in a detail not shown here. Identical values can stand only once.
Test: CRL2098 osteosarcoma cell growth inhibition, synergistic combos for chromothripsis tumors, BGB or cisplatin IC20 combos (AID 1671454);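 further: cells exposed for 96 h before readout; 0% = vehicle DMSO and 100% = killing by high DMSO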
Settings: CRL2098 osteosarcoma cells, drug combinations, at 0.5 µM, hits give high values; in the data active means inhibition above about 80%; inactive means the rest

inhibition, inactive:
CC(=O)OCC(CCn1cnc2cnc(N)nc21)COC(C)=O -1.73%
S=c1nc[nH]c2nc[nH]c12 -2.69% and -57.6% and -53.9%
COc1c(N2CCNC(C)C2)c(F)cc2c(=O)c(C(=O)O)cn(C3CC3)c12 (configuration not stated) -43.6% and -34.5%
CC1COc2c(N3CCN(C)CC3)c(F)cc3c(=O)c(C(=O)O)cn1c23 (configuration not stated) -97.4% and -9.66% and -3.54%
O=C1c2c(O)ccc(O)c2C(=O)c2c(NCCNCCO)ccc(NCCNCCO)c21 7.34%
CS(=O)(=O)OCCCCOS(C)(=O)=O -52.1% and -4.61%
O=C(O)CCCc1ccccc1 -56.1%
